The panel holds about 79,000 compounds, 15% with a hit somewhere; the sample as a whole holds those more often. Values without a mark were called inactive. Calls of active or inactive are those of the source. Cut-off read from the data, not from the text of the source: active = growth inhibition above about 70%; inactive = the rest.

This note sets out measurements from PubChem BioAssay (NCI).

Assay [1] can be described thus: NCI Yeast Anticancer Drug Screen. Data for the rad50 strain (AID 155).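 Note: 0% = growth of vehicle-only cultures of the same strain.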 The settings on record: S. cerevisiae rad50 strain growth inhibition, hits give high values. Summed up: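 Genetically altered yeast (DNA repair pathway); compound treatment; growth inhibition vs vehicle ctrl.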
Assay [2] can be described thus: NCI Yeast Anticancer Drug Screen. Data for the mec2-1 strain (AID 157). The conditions noted are these: S. cerevisiae mec2-1 strain, hits give high values. Summed up:
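mec2-1 yeast strain, carrying an alteration in DNA damage repair or cell cycle control, was exposed to compounds; growth inhibition was measured relative to vehicle-treated controls.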

Assay [3] in a line: NCI Yeast Anticancer Drug Screen. Data for the sgs1 mgt1 strain (AID 161).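 Note: 0% = growth of cultures given vehicle only.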 The conditions noted are these: S. cerevisiae sgs1 mgt1 strain, hits give high values. The essentials:
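Yeast cells carrying a defined DNA-repair defect were exposed to test compounds. Growth inhibition was measured relative to vehicle-treated controls.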

Assay [4] in a line: NCI Yeast Anticancer Drug Screen. Data for the cln2 rad14 strain (AID 165).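 Note: 0% = growth equal to vehicle treated cultures.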 The conditions noted are these: S. cerevisiae cln2 rad14 strain, hits give high values. Summed up: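 Yeast carrying cln2 and rad14 alterations (cell cycle control and DNA damage repair) were exposed to compounds. Growth inhibition was measured against vehicle-treated controls.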
A short description of assay [5]: NCI Yeast Anticancer Drug Screen. Data for the bub3 strain (AID 167). The conditions noted are these: S. cerevisiae bub3 mutant strain, hits give high values. The essentials: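 Yeast carrying a defined mutation is treated with each compound, and growth is compared with that of vehicle-exposed cells to give inhibition.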
Assay [6] is described as follows: NCI Yeast Anticancer Drug Screen. Data for the mlh1 rad18 strain (AID 175). The settings on record: S. cerevisiae mlh1 rad18 strain growth inhibition, hits give high values. The essentials: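 Growth inhibition of the yeast strain was measured after compound exposure and expressed relative to vehicle-treated controls. The strain carries defined defects in DNA damage repair.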

[7] abbreviates: at 5.0 µM (retest, dose inferred, filed as 0.5).
Where [8] appears, read: at 50.0 µM (retest, dose inferred, filed as 5.0).

`C[n+]1c(/C=C/c2ccc([N+](=O)[O-])cc2)ccc2ccccc21`: the growth inhibition in assay [1] (setting [7]) is 6%; in assay [1] (setting [8]) it was 85% (active); in assay [1] (at 50.0 µM), 42%; in assay [2] (setting [7]), -2%; in assay [2] (setting [8]), 89% (active); in assay [2] (at 50.0 µM), 60.8%. Besides, the growth inhibition in assay [3] (setting [7]) is 2%; in assay [3] (setting [8]), 77% (active); in assay [3] (at 50.0 µM), 69.7%; in assay [4] (setting [7]), 12%; in assay [4] (setting [8]), 77% (active); in assay [4] (at 50.0 µM), 82.7% (active). For the same compound, the growth inhibition in assay [5] (setting [7]) is -2%; in assay [5] (setting [8]), 92% (active); in assay [5] (at 50.0 µM) it was 11.7%; in assay [6] (setting [7]), 16%; in assay [6] (setting [8]) it was 92% (active); in assay [6] (at 50.0 µM), 80.2% (active).
For the compound `Cc1ccc(C)c(NC(=O)CCC(=O)C(C#N)c2cccc3ccccc23)c1` (configuration not stated), the growth inhibition was -22% in assay [1] (setting [7]); 10% in assay [1] (setting [8]); -25.4% in assay [1] (at 50.0 µM); 3% in assay [2] (setting [7]); 11% in assay [2] (setting [8]); 14.4% in assay [2] (at 50.0 µM). Besides, the growth inhibition in assay [3] (setting [7]) was -12%; in assay [3] (setting [8]), -4%; in assay [3] (at 50.0 µM), 15.9%; in assay [4] (setting [7]) it was -6%; in assay [4] (setting [8]) it was 8%; in assay [4] (at 50.0 µM) it was -23.5%. For the same compound, the growth inhibition is -5% in assay [5] (setting [7]); 5% in assay [5] (setting [8]); 10.3% in assay [5] (at 50.0 µM); 1% in assay [6] (setting [7]); 3% in assay [6] (setting [8]); 20.6% in assay [6] (at 50.0 µM).
Regarding `Oc1ccccc1C(c1ccccc1O)C(Cl)(Cl)Cl`, the growth inhibition is 94% (active) in assay [1] (setting [7]); 96% (active) in assay [1] (setting [8]); 95.7% (active) in assay [1] (at 50.0 µM); 96% (active) in assay [2] (setting [7]); 97% (active) in assay [2] (setting [8]); 98.5% (active) in assay [2] (at 50.0 µM). The growth inhibition was 94% (active) in assay [3] (setting [7]); 96% (active) in assay [3] (setting [8]); 97.3% (active) in assay [3] (at 50.0 µM); 97% (active) in assay [4] (setting [7]); 96% (active) in assay [4] (setting [8]); 95% (active) in assay [4] (at 50.0 µM). Besides, the growth inhibition in assay [5] (setting [7]) is 84% (active); in assay [5] (setting [8]) it was 96% (active); in assay [5] (at 50.0 µM), 98.2% (active); in assay [6] (setting [7]), 91% (active); in assay [6] (setting [8]), 96% (active); in assay [6] (at 50.0 µM), 98% (active).
Consider `CC(C)CNc1cc(Cl)nc(N)n1`, for which the growth inhibition in assay [1] (setting [7]) was -1%; in assay [1] (setting [8]), 0%; in assay [1] (at 50.0 µM), 88% (active); in assay [2] (setting [7]) it was 4%; in assay [2] (setting [8]), 1%; in assay [2] (at 50.0 µM), 92.3% (active). The growth inhibition in assay [3] (setting [7]) is 2%; in assay [3] (setting [8]), -3%; in assay [3] (at 50.0 µM), 89.9% (active); in assay [4] (setting [7]), -2%; in assay [4] (setting [8]), -6%; in assay [4] (at 50.0 µM), 91.3% (active). Further, the growth inhibition in assay [5] (setting [7]) is 1%; in assay [5] (setting [8]), -2%; in assay [5] (at 50.0 µM), 59%; in assay [6] (setting [7]), -4%; in assay [6] (setting [8]), -5%; in assay [6] (at 50.0 µM) it was 95.5% (active).
On to `CCN(CC)CCCNc1ncc(C)c2c1c1ccc3c(O)cccc3c1n2C`, for which the growth inhibition in assay [1] (setting [7]) was 22%; in assay [1] (setting [8]) it was 62%; in assay [1] (at 50.0 µM), 29.3%; in assay [2] (setting [7]), 8%; in assay [2] (setting [8]) it was 7%; in assay [2] (at 50.0 µM), -0.35%. For the same compound, the growth inhibition in assay [3] (setting [7]) was 21%; in assay [3] (setting [8]) it was 40%; in assay [3] (at 50.0 µM), -31.9%; in assay [4] (setting [7]), 8%; in assay [4] (setting [8]), 8%; in assay [4] (at 50.0 µM), -17.4%. Also, the growth inhibition is 19% in assay [5] (setting [7]); 35% in assay [5] (setting [8]); -9.95% in assay [5] (at 50.0 µM); 17% in assay [6] (setting [7]); 34% in assay [6] (setting [8]); -3.05% in assay [6] (at 50.0 µM).
Turning to `COc1ccc(C(=O)CC2(O)C(=O)N(C)c3c(Cl)cc(Cl)cc32)cc1` (configuration not stated), the growth inhibition in assay [1] (setting [7]) is -1%; in assay [1] (setting [8]) it was 61%; in assay [1] (at 50.0 µM), 67.6%; in assay [2] (setting [7]), 3%; in assay [2] (setting [8]), 56%; in assay [2] (at 50.0 µM), 67.3%. Moreover, the growth inhibition was 4% in assay [3] (setting [7]); 63% in assay [3] (setting [8]); 61.2% in assay [3] (at 50.0 µM); -2% in assay [4] (setting [7]); 66% in assay [4] (setting [8]); 62% in assay [4] (at 50.0 µM). For the same compound, the growth inhibition in assay [5] (setting [7]) was -2%; in assay [5] (setting [8]), 65%; in assay [5] (at 50.0 µM), 69%; in assay [6] (setting [7]), -2%; in assay [6] (setting [8]) it was 64%; in assay [6] (at 50.0 µM) it was 87.2% (active).
As for `O=C1c2ccccc2C(=O)c2sc(Nc3ccc(Cl)cc3)nc21`, the growth inhibition was 79% (active) in assay [1] (setting [7]); 97% (active) in assay [1] (setting [8]); 90.5% (active) in assay [1] (at 50.0 µM); 84% (active) in assay [2] (setting [7]); 99% (active) in assay [2] (setting [8]); 92.9% (active) in assay [2] (at 50.0 µM). Also, the growth inhibition in assay [3] (setting [7]) is 97% (active); in assay [3] (setting [8]), 99% (active); in assay [3] (at 50.0 µM), 93.8% (active); in assay [4] (setting [7]) it was 58%; in assay [4] (setting [8]), 98% (active); in assay [4] (at 50.0 µM), 88.8% (active). Moreover, the growth inhibition is 98% (active) in assay [5] (setting [7]); 99% (active) in assay [5] (setting [8]); 91.6% (active) in assay [5] (at 50.0 µM); 85% (active) in assay [6] (setting [7]); 98% (active) in assay [6] (setting [8]); 91.2% (active) in assay [6] (at 50.0 µM).
In the case of `Cc1occc1C(=S)Nc1ccc(Cl)c(C(=O)OCC2CC2)c1`, the growth inhibition is -14% in assay [1] (setting [7]); -3% in assay [1] (setting [8]); 84.8% (active) in assay [1] (at 50.0 µM); -21% in assay [2] (setting [7]); 5% in assay [2] (setting [8]); 86% (active) in assay [2] (at 50.0 µM). Also, the growth inhibition in assay [3] (setting [7]) is -15%; in assay [3] (setting [8]) it was -3%; in assay [3] (at 50.0 µM), 81.4% (active); in assay [4] (setting [7]) it was 2%; in assay [4] (setting [8]), 62%; in assay [4] (at 50.0 µM), 82.5% (active). Also, the growth inhibition in assay [5] (setting [7]) was -3%; in assay [5] (setting [8]), 17%; in assay [5] (at 50.0 µM), 80.2% (active); in assay [6] (setting [7]), -2%; in assay [6] (setting [8]), 8%; in assay [6] (at 50.0 µM) it was 16.2%.
For the compound `CC[N+]1=C(/C=C\c2cc(C)c3cccnc3c2O)C(C)(C)c2ccccc21`, the growth inhibition is 0% in assay [1] (setting [7]); 98% (active) in assay [1] (setting [8]); 53.9% in assay [1] (at 50.0 µM); -2% in assay [2] (setting [7]); 98% (active) in assay [2] (setting [8]); 48.7% in assay [2] (at 50.0 µM). For the same compound, the growth inhibition in assay [3] (setting [7]) is -6%; in assay [3] (setting [8]), 98% (active); in assay [3] (at 50.0 µM) it was 48.1%; in assay [4] (setting [7]), -4%; in assay [4] (setting [8]), 98% (active); in assay [4] (at 50.0 µM), 77% (active). Besides, the growth inhibition in assay [5] (setting [7]) is -5%; in assay [5] (setting [8]) it was 98% (active); in assay [5] (at 50.0 µM), 93.2% (active); in assay [6] (setting [7]), 0%; in assay [6] (setting [8]), 97% (active); in assay [6] (at 50.0 µM) it was 51.7%.
